Molecules are shown by their SMILES. Inconclusive results are not listed. Values without a mark were called inactive. Active and inactive are the calls of the source. Calls come from the whole dose curve; as a rule, active = well fitted activation curve with a large enough effect; inconclusive = small, poorly fitted or top-dose-only effect; inactive = no such curve, though single readings can be large or run the other way.
Potency is the fitted concentration of half-maximal effect.

Cellular tumor antigen p53 (Homo sapiens), sequence (P04637 whole entry, looked up): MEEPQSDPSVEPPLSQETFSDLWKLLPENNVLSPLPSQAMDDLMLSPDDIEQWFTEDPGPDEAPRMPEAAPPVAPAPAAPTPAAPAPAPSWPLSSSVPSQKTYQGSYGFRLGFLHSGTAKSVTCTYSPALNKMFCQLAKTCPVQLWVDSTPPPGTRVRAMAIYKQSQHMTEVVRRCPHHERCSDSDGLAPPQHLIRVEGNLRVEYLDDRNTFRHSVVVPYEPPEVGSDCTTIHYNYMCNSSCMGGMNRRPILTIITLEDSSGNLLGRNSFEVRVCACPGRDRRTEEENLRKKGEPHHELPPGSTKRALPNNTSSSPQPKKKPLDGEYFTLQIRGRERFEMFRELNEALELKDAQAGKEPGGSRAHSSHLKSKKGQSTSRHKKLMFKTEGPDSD

The assay addresses Cellular tumor antigen p53 (Homo sapiens) (UniProt P04637). Briefly: Primary qHTS for small molecule compounds that upregulate eGFP-tagged delta133p53alpha (in N-terminal) cells. (AID 2060322).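 For activation: series mostly up to about 56 µM; 0% = DMSO vehicle and 100% = reference activator.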 Note: nearly all actives have a fitted effect of over 75% in size. Particulars: NCI-H358 eGFP-delta133p53alpha fluorescence, 24 h; activation: stronger effect = higher value. The method in brief:
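NCI-H358 cells pre-induced 24 h with 10 ng/ml doxycycline for eGFP-delta133p53alpha, plated dox-free and exposed 24 h at 37C to titrated compounds. Fixed, Hoechst-stained; gated GFP peak intensity by laser scanning cytometry, normalized to DMSO (0%) and 57.5 uM 5-azacytidine (100%).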
Background: Quantitative high-throughput screening tests each substance at several concentrations.
Regarding `C/C=C/C=C/C(O)=C1\C(O)=C(C)C(=O)[C@@]2(C)OC(=O)[C@@](C)(NC(=O)/C=C/C(=O)O)[C@@H]12`, the activation was 10.7%. On to `CC(=O)OC1C(=O)C2C3OCC4=C3[C@@](C)(CC[C@@H]4O)CC[C@]2(C)[C@H]1C(C)C` (stereo partly drawn), for which the activation was -14.5%. Still for that read-out and setting: the figure for `C=C(C)C1CCC2(C(=O)O)CCC3(C(=O)O)C(CCC4C5(C)CCC(O)C(C)(C(=O)O)C5CCC43C)C12` (stereo not drawn) is -3.82%; for `C=C(C)[C@H]1CC[C@]2(C(=O)O)CC[C@]3(C)C(CCC4[C@@]5(C)CCC(=O)C(C)(C)C5CC[C@]43C)C12` (stereo partly drawn) it is -11.6%; for `COc1cc(CCC2=NN=C(NC(=O)c3ccc(N4C[C@@H](C)N[C@@H](C)C4)cc3)C2)cc(OC)c1` it is -0.333%.

For the compound `O=C(CO)[C@@H](O)[C@H](O[C@@H]1O[C@H](CO)[C@H](O)[C@H](O)[C@H]1O)[C@H](O)CO`, the activation was 28.3%. On the same count and under the same terms, the figure for `COc1cc(C(=O)OC(COCCC(C)C)CN2CCOCC2)cc(OC)c1OC` (stereo not drawn) is 14.3%. Turning to `C=C(C)[C@@H]1CC[C@]2(C)CC[C@]3(C)[C@H](CC[C@@H]4[C@@]5(C)CC[C@@H](O)C(C)(C)[C@@H]5CC[C@]43C)[C@@H]12`, the activation is 17.6%. The same measure, in the same setting: the figure for `CC(C)(O)c1ccc2c(c1)C(O)CC1C(C)(C(=O)O)CCCC21C` (stereo not drawn) is 5.34%; for `CC(C)NC[C@H](O)COc1ccc(CCOCC2CC2)cc1` it is 1.67%. On the same count and under the same terms, the figure for `C[C@@H]1C[C@H]2O[C@@]3(O[C@@H]2C(C)(C)O)C(O)[C@@]2(C)C4CCC5C(C)(C)[C@@H](O[C@H]6OC[C@H](O)[C@@H](O)[C@@H]6O)CC[C@@]56C[C@@]46CC[C@]2(C)C13` (stereo partly drawn) is -26.7%. For `COc1ccc(/C=C/C(=O)O[C@H]2[C@@H]3C=CO[C@@H](O[C@@H]4O[C@H](CO)[C@@H](O)[C@H](O)[C@H]4O)[C@@H]3[C@@]3(CO)O[C@@H]23)cc1O`, the activation is -2.29%.

For `O=C(/C=C/c1ccccc1)OC[C@]12O[C@H]1[C@@H](O)[C@@H]1C=CO[C@@H](O[C@@H]3O[C@H](CO)[C@@H](O)[C@H](O)[C@H]3O)[C@@H]12`, the activation was 7.14%.

As for `CCOc1ncc(S(=O)(=O)N2CCN(CC)CC2)cc1-c1nc2c(CC)n(CCOC)nc2c(=O)[nH]1`, the activation is -9.07%.

On to `CC1CC(=O)[C@]2(O)C(C(=O)OCCc3ccc(O)cc3)=CO[C@@H](O[C@@H]3O[C@H](CO)[C@@H](O)[C@H](O)[C@H]3O)[C@H]12` (stereo partly drawn), for which the activation is -18.3%.

Take `Cc1cc(CNC(=O)c2cc(C(=O)NCc3ccc(F)c(C)c3)ncn2)ccc1F`: the activation was 1.67%. On to `Cc1c(C(=O)NCCCO)cnn1-c1nc(-c2cccc(C(F)(F)F)c2)cs1`, for which the Potency was 9.53 µM (active). Same read-out and setting: with `C=CC(=O)Nc1cc(-n2c(=O)ccc3cnc4ccc(-c5ccc(NS(C)(=O)=O)cc5)cc4c32)ccc1C` the figure was 10.7 µM (active). For `CC(C)C1(O)NC(=O)C(CC2(O)c3ccccc3N3C(=O)C(C)(C)NC32)n2c1nc1ccccc1c2=O` (stereo not drawn), the activation was -3.05%. With `CC(C)(O)/C=C/CC(C)(O)C1C(O)CC2(C)C3CCC4C(C)(C)C(=O)CCC4(C)C3CCC12C` (stereo not drawn), the activation is 2.29%.

For the compound `CCC(C)C(=O)O[C@H]1[C@H](O)[C@@]2(COC(C)=O)C(CC1(C)C)C1=CCC3[C@@]4(C)CC[C@H](O[C@@H]5O[C@H](C(=O)O)[C@@H](O)[C@H](O)[C@H]5O)[C@@](C)(CO)C4CC[C@@]3(C)[C@]1(C)C[C@@H]2O` (stereo partly drawn), the activation was -0.893%. On the same count and under the same terms, the figure for `C=C1CCC2C(C)(C)CC(O)CC2(C)C1CCC(C)CC(=O)O` (stereo not drawn) is 2.68%. As for `C=C1CC[C@H]2[C@@](C)(CCC[C@@]2(C)C(=O)O)[C@@H]1CCC(C)CCO` (stereo partly drawn), the activation was 9.16%. The same measure, in the same setting: with `C=C(C(=O)O)C1CC(OC(=O)CC(C)CC)C2(C)CCCC(=C)C2C1` (stereo not drawn) the figure was -13%; with `C[C@]12CCC[C@](C)(C(=O)O)C1CCC13CC(CO)C(CCC12)C3` (stereo partly drawn), -19.1%. Consider `C[C@@H]1O[C@@H](OC[C@H]2O[C@@H](OCc3ccccc3)[C@H](O)[C@@H](O)[C@@H]2O)[C@H](O)[C@H](O)[C@H]1O`, for which the activation is 15.3%. Same read-out and setting: the figure for `CC(=O)c1c(C)cc(O)cc1O[C@@H]1O[C@H](CO)[C@@H](O)[C@H](O)[C@H]1O` is -17.6%; for `CC1OC(OC2C(O)C(C(=O)O)OC(OC3CCC4(C)C(CCC5(C)C4C=CC4=C6CC(C)(C)CC(O)C6(C)CCC45C)C3(C)C)C2OC2OCC(O)C(O)C2O)C(O)C(O)C1O` (stereo not drawn) it is -19.1%.
